Measured values as given in PubChem BioAssay (NCI).
The panel holds about 83,000 compounds, 20% with a hit somewhere; the sample as a whole holds those more often.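 The endpoint reported here, percent growth, reads 100 for growth as untreated, 0 for no net growth and -100 for all cells dead.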 A number with no mark means an inactive call. Activity calls are given as the source filed them. How the source made its calls: active means growth percent below 10; inactive means the rest.

These molecules were tested on TK-10 renal (assay: NCI-60 one-dose screen, 48 h (100 = growth as untreated, 0 = no growth, -100 = all killed)). Details: 10 µM unless noted.

Row | Structure (SMILES) | growth
1 | O=c1oc2ccc(Br)cc2c(=O)n1-c1ccc(F)cc1F | 11.6%
2 | O=c1c2cc(F)cc(Cl)c2sc2c(Cl)nc3ccccc3c12 | 151%
3 | O=C(CCN1C(=O)c2ccccc2C1=O)Nc1ccc(Cl)cc1 | 93.1%
4 | O=c1oc2ccc(Cl)cc2c(=O)n1-c1ccc(Cl)cc1F | 6.66% (active)
5 | O=C(Nc1ccc(F)cc1F)c1cc(Cl)ccc1O | 17.4%
6 | O=c1oc2ccc(I)cc2c(=O)n1-c1ccc(Cl)cc1F | 10.5%
7 | CC1=C(C(=O)OCC2CCN(C(=O)OC(C)(C)C)CC2)[C@@H](c2cccc(C#N)c2)C2=C(CC(C)(C)CC2=O)N1 | 68.5%
8 | COc1cccc(/C=C/C(=O)c2c(C)nc3ccccc3c2/C=C/c2ccccc2)c1OC | 61.6%
9 | O=c1oc2ccc(F)cc2c(=O)n1-c1ccc(F)cc1F | 10.4%
10 | O=C1c2cc(I)ccc2Oc2cc([N+](=O)[O-])ccc2N1c1ccc(Cl)cc1F | 120%
11 | O=c1oc2ccc(-c3ccc(F)cc3F)cc2c(=O)n1-c1ccc(Cl)c(C(F)(F)F)c1 | 15.8%
12 | COc1ccc(/C=C/C(=O)c2c(C)nc3ccccc3c2/C=C/c2ccccc2)cc1O | 125%
13 | O=c1oc2ccc(-c3ccc(F)cc3F)cc2c(=O)n1-c1cccc(C(F)(F)F)c1 | 11.6%
14 | COc1ccc(OC)c(/C=C/C(=O)c2c(C)nc3ccccc3c2/C=C/c2ccccc2)c1 | 112%
15 | O=C(CCc1nnc2sc(COc3ccccc3)nn12)c1nc2ncccc2[nH]1 | 124%
16 | O=C(COc1cc(O)c2c(=O)cc(-c3ccccc3)oc2c1)Nc1ccccc1 | 103%
17 | O=C(CCc1nnc2sc(-c3ccc(Cl)cc3Cl)nn12)c1nc2ncccc2[nH]1 | -31.6% (active)
18 | O=C1c2cc(Cl)ccc2Oc2cc([N+](=O)[O-])ccc2N1c1ccc(F)cc1F | 112%
19 | O=C(CCc1nnc2sc(Cc3ccccc3Cl)nn12)c1nc2ncccc2[nH]1 | 128%

Row | Structure (SMILES) | growth
20 | Nc1ccc(-c2nn3c(CCC(=O)c4nc5ncccc5[nH]4)nnc3s2)c(O)c1 | 144%
21 | O=C(c1ccccc1)N(CCc1ccc(Cl)cc1)C(=S)N(C(=O)c1ccccc1)c1ccccc1 | 97.4%
22 | C#CCn1cc(C=C2C(=O)N(C)C(=O)N(C)C2=O)c2cc(Cl)ccc21 | 106%
23 | O=C(Nc1ccc(I)cc1F)c1cc(Br)ccc1O | 1.98% (active)
24 | Cc1nc2ccccc2c(/C=C/c2ccccc2)c1C(=O)/C=C/c1ccc(Cl)cc1 | 21.9%
25 | O=C(Nc1ccc(F)cc1F)c1cc(Br)ccc1O | 2.49% (active)
26 | O=C1NC(=S)NC(=O)C1=Cc1cn(Cc2cn(Cc3cccc4ccccc34)nn2)c2ccccc12 | 134%
27 | COc1c(B(O)O)cccc1-c1nc2ccc3n[nH]c(F)c3c2c2c1CCCC2 | 35.7%
28 | COc1c(B(O)O)cccc1-c1nc2ccc3[nH]ncc3c2c2c1C1CCC2C1 (stereo unspecified) | 44.2%
29 | O=C(c1ccccc1)N(C(=S)NCCc1ccc(Cl)cc1)c1ccc(Cl)cc1 | 44.3%
30 | O=C(Nc1ccc(I)cc1F)c1cc(F)ccc1O | -0.353% (active)
31 | CC1=C(C(=O)OCC2CCN(C(=O)OC(C)(C)C)CC2)[C@H](c2cccc(Br)c2)C2=C(CC(C)(C)CC2=O)N1 | 38.9%
32 | O=c1oc2ccc(F)cc2c(=O)n1-c1ccc(Br)cc1F | 3.34% (active)
33 | O=c1oc2ccc(I)cc2c(=O)n1-c1ccc(I)cc1F | 11.3%
34 | O=c1oc2ccc(I)cc2c(=O)n1-c1ccc(F)cc1F | 11.6%
35 | Cn1cc([C@@H]2Nc3ccc4[nH]ncc4c3[C@H]3[C@H]4CCC(C4)[C@H]32)c(C(F)(F)F)n1 | 65.6%
36 | O=C(Nc1ccc(Cl)cc1F)c1cc(Br)ccc1O | 5.64% (active)
37 | O=c1oc2ccc(Cl)cc2c(=O)n1-c1ccc(I)cc1F | 11%
38 | O=C(Nc1ccc(I)cc1F)c1cc(Cl)ccc1O | 10.5%

Each molecule was assayed on ACHN renal in the same assay as above. Details: 10 µM unless noted.

Row | Structure (SMILES) | growth
39 | O=c1oc2ccc(Br)cc2c(=O)n1-c1ccc(F)cc1F | 4.95% (active)
40 | O=c1c2cc(F)cc(Cl)c2sc2c(Cl)nc3ccccc3c12 | 95.3%
41 | O=C(CCN1C(=O)c2ccccc2C1=O)Nc1ccc(Cl)cc1 | 82.2%
42 | O=c1oc2ccc(Cl)cc2c(=O)n1-c1ccc(Cl)cc1F | 4.37% (active)
43 | O=C(Nc1ccc(F)cc1F)c1cc(Cl)ccc1O | 4.87% (active)
44 | O=c1oc2ccc(I)cc2c(=O)n1-c1ccc(Cl)cc1F | 3.57% (active)
45 | CC1=C(C(=O)OCC2CCN(C(=O)OC(C)(C)C)CC2)[C@@H](c2cccc(C#N)c2)C2=C(CC(C)(C)CC2=O)N1 | 38.5%
46 | COc1cccc(/C=C/C(=O)c2c(C)nc3ccccc3c2/C=C/c2ccccc2)c1OC | 31.4%
47 | O=c1oc2ccc(F)cc2c(=O)n1-c1ccc(F)cc1F | 36.3%
48 | O=C1c2cc(I)ccc2Oc2cc([N+](=O)[O-])ccc2N1c1ccc(Cl)cc1F | 90.3%
49 | O=c1oc2ccc(-c3ccc(F)cc3F)cc2c(=O)n1-c1ccc(Cl)c(C(F)(F)F)c1 | 18.2%
50 | COc1ccc(/C=C/C(=O)c2c(C)nc3ccccc3c2/C=C/c2ccccc2)cc1O | 62.2%
51 | O=c1oc2ccc(-c3ccc(F)cc3F)cc2c(=O)n1-c1cccc(C(F)(F)F)c1 | 6.31% (active)
52 | COc1ccc(OC)c(/C=C/C(=O)c2c(C)nc3ccccc3c2/C=C/c2ccccc2)c1 | 74.6%
53 | O=C(CCc1nnc2sc(COc3ccccc3)nn12)c1nc2ncccc2[nH]1 | 107%
54 | O=C(COc1cc(O)c2c(=O)cc(-c3ccccc3)oc2c1)Nc1ccccc1 | 57.9%
55 | O=C(CCc1nnc2sc(-c3ccc(Cl)cc3Cl)nn12)c1nc2ncccc2[nH]1 | -48% (active)
56 | O=C1c2cc(Cl)ccc2Oc2cc([N+](=O)[O-])ccc2N1c1ccc(F)cc1F | 90.6%
57 | O=C(CCc1nnc2sc(Cc3ccccc3Cl)nn12)c1nc2ncccc2[nH]1 | 94.9%

Row | Structure (SMILES) | growth
58 | Nc1ccc(-c2nn3c(CCC(=O)c4nc5ncccc5[nH]4)nnc3s2)c(O)c1 | 90.5%
59 | O=C(c1ccccc1)N(CCc1ccc(Cl)cc1)C(=S)N(C(=O)c1ccccc1)c1ccccc1 | 110%
60 | C#CCn1cc(C=C2C(=O)N(C)C(=O)N(C)C2=O)c2cc(Cl)ccc21 | 99.4%
61 | O=C(Nc1ccc(I)cc1F)c1cc(Br)ccc1O | 4.42% (active)
62 | Cc1nc2ccccc2c(/C=C/c2ccccc2)c1C(=O)/C=C/c1ccc(Cl)cc1 | 14.3%
63 | O=C(Nc1ccc(F)cc1F)c1cc(Br)ccc1O | 1.37% (active)
64 | O=C1NC(=S)NC(=O)C1=Cc1cn(Cc2cn(Cc3cccc4ccccc34)nn2)c2ccccc12 | 96%
65 | COc1c(B(O)O)cccc1-c1nc2ccc3n[nH]c(F)c3c2c2c1CCCC2 | 65.9%
66 | COc1c(B(O)O)cccc1-c1nc2ccc3[nH]ncc3c2c2c1C1CCC2C1 (stereo unspecified) | 63.2%
67 | O=C(c1ccccc1)N(C(=S)NCCc1ccc(Cl)cc1)c1ccc(Cl)cc1 | 64.5%
68 | O=C(Nc1ccc(I)cc1F)c1cc(F)ccc1O | 2.56% (active)
69 | CC1=C(C(=O)OCC2CCN(C(=O)OC(C)(C)C)CC2)[C@H](c2cccc(Br)c2)C2=C(CC(C)(C)CC2=O)N1 | 27.9%
70 | O=c1oc2ccc(F)cc2c(=O)n1-c1ccc(Br)cc1F | 2.25% (active)
71 | O=c1oc2ccc(I)cc2c(=O)n1-c1ccc(I)cc1F | 4.07% (active)
72 | O=c1oc2ccc(I)cc2c(=O)n1-c1ccc(F)cc1F | 19.6%
73 | Cn1cc([C@@H]2Nc3ccc4[nH]ncc4c3[C@H]3[C@H]4CCC(C4)[C@H]32)c(C(F)(F)F)n1 | 50.5%
74 | O=C(Nc1ccc(Cl)cc1F)c1cc(Br)ccc1O | 2.84% (active)
75 | O=c1oc2ccc(Cl)cc2c(=O)n1-c1ccc(I)cc1F | 4.07% (active)
76 | O=C(Nc1ccc(I)cc1F)c1cc(Cl)ccc1O | 6.15% (active)
